Source: PubChem BioAssay AID489025 (Southern Research Specialized Biocontainment Screening …, 2010)
Out of some 2,300 compounds screened, about 790 (34%) were called active. The rule behind the calls is not given here. The list shows a part of the results. Where a call stands in place of a potency, no number is given. Potency and affinity values are given separately.

Test: THP-1 cell cytotoxicity, dose response, cytotoxicity control for non-replicating M. tuberculosis project (AID 489025)
Conditions: THP-1 cell viability; series mostly up to 40 µM
With `Cc1ccc2nc(C)c3c(c2c1)SCC3` the outcome was “inactive”.
In the case of `COc1ccc(OCC(=O)Nc2ccc(N3CCN(C(=O)c4ccco4)CC3)cc2)cc1`, the outcome is reported as “inactive”.
In the case of `Nc1scc(-c2ccncc2)c1Cl`, the outcome is reported as “inactive”.
With `CCOC(=O)COc1ccc2c(c1)C(=O)CC(C)(c1cccnc1)O2` (stereo unspecified) the outcome was “inactive”.
In the case of `COc1cc(/C=N/Nc2cccc3cccnc23)cc(OC)c1O`, the outcome is reported as “inactive”.
For `C/C(O)=C\c1nc2ccccc2oc1=O`, the outcome was “inactive”.
With `Oc1cc(NCc2cccnc2)ccc1-c1nc2ccccc2o1` the outcome was “inactive”.
With `CCc1nnc(N/N=C/c2ccc(N3CCC(C)CC3)c([N+](=O)[O-])c2)n1N` the outcome was “inactive”.
For `COc1cc(/C=N/N(C)C)ccc1OC(=O)c1cccs1`, the outcome was “inactive”.
For `O=C(COc1ccc2c(c1)CCC2)Nc1ccccn1`, the outcome was “inactive”.
In the case of `Cc1cccc2c(CC(=O)O)noc12`, the outcome is reported as “inactive”.
In the case of `COc1ccc(/C=C/c2nc3ccccc3c(=O)o2)cc1`, the outcome is reported as “inactive”.
In the case of `COc1cc(OC)cc(-c2nc3ccccc3c(=O)o2)c1`, the outcome is reported as “inactive”.
With `O=C(C/C=N\OCc1ccc([N+](=O)[O-])cc1)Nc1ccc(Cl)cc1` the outcome was “inactive”.
With `O=C(COC(=O)CC1CCCC1)Nc1ccc(OC(F)F)cc1` the outcome was “inactive”.
For `COCCCNC(=O)COC(=O)c1ccc(-c2nc3ccccc3s2)s1`, the outcome was “inactive”.
For `CC(C)Cn1c(N)c(C(=O)COC(=O)c2ccc([N+](=O)[O-])o2)c(=O)n(C)c1=O`, the outcome was “inactive”.
In the case of `CCc1ccc(C(=O)COC(=O)c2ccc(Cl)nc2)cc1`, the outcome is reported as “inactive”.
In the case of `Oc1oc(-c2ccco2)nc1C=Nc1cccc(Cl)c1`, the outcome is reported as “inactive”.
In the case of `CCCCCn1nnc2c(=O)oc3ccccc3c21`, the outcome is reported as “inactive”.
For `CCOc1ccc(OCC(=O)OCc2cc(=O)n3cc(Br)ccc3n2)cc1`, the outcome was “inactive”.
In the case of `CCOC(=O)c1nc2sc3c(c2c(=O)[nH]1)CCC(C)C3` (stereo unspecified), the outcome is reported as “inactive”.
In the case of `Nc1nonc1C(=O)NCCN=Cc1cc(Cc2ccccc2)cc(Br)c1O`, the outcome is reported as “inactive”.
In the case of `COc1cccc(COC(=O)CCNC(=O)c2ccc(Cl)cc2)c1OC`, the outcome is reported as “inactive”.
For `COc1ccccc1C(c1nnnn1Cc1ccccc1)N1CCC(C(N)=O)CC1` (stereo unspecified), the outcome was “inactive”.
In the case of `CCCCNC(=O)N1CCc2ccccc2C1`, the outcome is reported as “inactive”.
In the case of `C/C(=N\NC(=O)c1ccc([N+](=O)[O-])c(C)c1)c1ccccc1Cl`, the outcome is reported as “inactive”.
With `COc1ccc(N=N/C(=C\O)C(=O)c2ccco2)cc1` the outcome was “inactive”.
For `Cc1[nH]c2ccccc2c1C(=O)C(C)OC(=O)c1ccc([N+](=O)[O-])o1` (stereo unspecified), the outcome was “inactive”.
With `CCOC(=O)c1cc(-c2c(Cl)cccc2Cl)no1` the outcome was “inactive”.
In the case of `Cc1ccc(C(=O)O/N=C(\N)c2cccc([N+](=O)[O-])c2)cc1`, the outcome is reported as “inactive”.
For `O=C(OCCCOC(=O)c1ccc([N+](=O)[O-])o1)c1ccc([N+](=O)[O-])o1`, the outcome was “inactive”.
In the case of `O=C(Nc1nccs1)c1cc2cc(Cl)ccc2oc1=O`, the outcome is reported as “inactive”.
For `N=c1oc2ccccc2cc1C(=O)NC1CCCCCC1`, the outcome was “inactive”.
With `O=C(COC(=O)c1cccc(C(F)(F)F)c1)NCc1ccccc1` the outcome was “inactive”.
In the case of `CCOC(=O)c1cn(Cc2cccc(Cl)c2)nn1`, the outcome is reported as “inactive”.
For `CSc1ccccc1NC(=O)c1cc(C(C)C)on1`, the outcome was “inactive”.
With `CCCCNS(=O)(=O)c1ccc(OCC(=O)OC)cc1` the outcome was “inactive”.
With `O=c1oc(/C=C/c2ccc([N+](=O)[O-])s2)nc2ccccc12` the outcome was “inactive”.
For `C=C(C)C1Cc2cc3ccc(=O)oc3cc2O1` (stereo unspecified), the outcome was “inactive”.
For `C/C(=N\NC(=O)c1nn(C)cc1Cl)c1ccncc1`, the outcome was “inactive”.
With `CCOc1ccc(-c2cc(CCCC(=O)NCCC(C)C)no2)cc1` the outcome was “inactive”.
For `O=c1c(=Nc2ccccc2O)c(=O)c2ccccc12`, the outcome was “inactive”.
In the case of `O=C(O)c1[nH]c(=O)[nH]c(=O)c1F`, the outcome is reported as “inactive”.
With `CCOC(=O)CN1NC2(CCC(C)CC2)NC1=S` (stereo unspecified) the outcome was “inactive”.
In the case of `CCc1cc(C(c2ccncc2)N2CCN(C)CC2)c(NC(=O)c2ccccc2)s1` (stereo unspecified), the outcome is reported as “inactive”.
In the case of `CCc1ccc(NC(=O)C(=O)NNC(=O)c2cccc(OC)c2)cc1`, the outcome is reported as “inactive”.
For `Cc1ccc(C(=O)Oc2cccc(-n3cnnn3)c2)cc1`, the outcome was “inactive”.
For `COC(=O)COc1ccc(-c2ccc(F)cc2)cc1C=O`, the outcome was “inactive”.
With `Cc1ccc(CCC(=O)Nc2ccc([N+](=O)[O-])cc2)o1` the outcome was “inactive”.
For `COc1ccc(/C=N/NC(=O)C(=O)NCc2cccnc2)cc1OC`, the outcome was “inactive”.
With `Cc1ccc(CCC(=O)Nc2cc(Cl)ccc2Cl)o1` the outcome was “inactive”.
In the case of `O=[N+]([O-])c1ccc(/C=N/NS(=O)(=O)c2ccc(Cl)cc2)o1`, the outcome is reported as “inactive”.
With `Cc1ccc(OCC(=O)N/N=C/c2ccc([N+](=O)[O-])o2)cc1` the outcome was “inactive”.
With `Cc1ncsc1CCOC(=O)c1ccc([N+](=O)[O-])cc1` the outcome was “inactive”.
In the case of `Oc1ccc(Br)cc1-c1ccn[nH]1`, the outcome is reported as “inactive”.
For `CCCCNC(=O)COC(=O)c1cc(F)c(F)cc1Cl`, the outcome was “inactive”.
In the case of `C=Cc1cccc(NC(=O)COc2ccccc2)c1`, the outcome is reported as “inactive”.
With `Cc1nn(-c2ccccc2)nc1C(=O)c1c(C)[nH]n(-c2ccccc2)c1=O` the outcome was “inactive”.
For `CCC(C)c1ccc(O)c(/C=N/O)c1` (stereo unspecified), the outcome was “inactive”.
For `O=[N+]([O-])c1cc2oc3c(c2c(C=NCc2ccccc2)c1O)CCCC3`, the outcome was “inactive”.
For `O=C(N/N=C/C=C/c1ccco1)c1ccncc1`, the outcome was “inactive”.
For `Nc1ccc(C(=O)N/N=C\C=C\c2ccc([N+](=O)[O-])cc2)cc1`, the outcome was “inactive”.
For `O=C(COC(=O)CCC(=O)c1ccc(F)cc1)Nc1ccc(F)cc1F`, the outcome was “inactive”.
With `COc1cccc(OC(=O)c2cc3ccccc3oc2=O)c1` the outcome was “inactive”.
For `CCC(=O)N1CCN(c2cc3c(cc2F)c(=O)c(C(=O)O)cn3CC)CC1`, the outcome was “inactive”.
In the case of `CC(C)OC(=O)CCCCCN1C(=O)CSC1=S`, the outcome is reported as “inactive”.
With `O=C(OCC#CCSc1nnc(-c2ccccc2)o1)c1ccco1` the outcome was “inactive”.
With `COC(=O)CCCCCN1C(=O)/C(=C\c2ccncc2)SC1=S` the outcome was “inactive”.
With `Cc1ccc(C(=O)c2cncc(Br)c2)cc1` the outcome was “inactive”.
For `CCCCN1C(=O)C2(NNc3ccccc3O2)c2ccccc21` (stereo unspecified), the outcome was “inactive”.
In the case of `COC(=O)COc1ccc2c(=O)c(Oc3ccccc3)c(C)oc2c1`, the outcome is reported as “inactive”.
For `NC(N)=N/N=C/c1cc([N+](=O)[O-])ccc1O`, the outcome was “inactive”.
For `O=C(C/C=N\OCc1ccc([N+](=O)[O-])cc1)Nc1ccc(Br)cc1`, the outcome was “inactive”.
In the case of `O=C(NCC1CCCCC1)c1ccc([N+](=O)[O-])cc1`, the outcome is reported as “inactive”.
In the case of `O=C(NNc1ccc([N+](=O)[O-])cc1)C1CC2CCCC(C1)C2=O` (stereo unspecified), the outcome is reported as “inactive”.
With `CCCC(=O)Nc1cccc(-c2nc3ccccc3c(=O)o2)c1` the outcome was “inactive”.
In the case of `C#CCOc1coc(COC(=O)c2ccccc2)cc1=O`, the outcome is reported as “inactive”.
With `CC1C/C(=N/N2C(=O)CSC2=S)CC(C)(C)C1` (stereo unspecified) the outcome was “inactive”.
With `CCCCCCC1CC(C)(C(=O)CNc2nncs2)OC1=O` (stereo unspecified) the outcome was “inactive”.
In the case of `CC1=NN(C(=O)c2csc(C)c2C)C(O)(C(F)(F)F)C1` (stereo unspecified), the outcome is reported as “inactive”.
In the case of `Nc1cccn2c(-c3ccc(Cl)cc3)cnc12`, the outcome is reported as “inactive”.
In the case of `Cc1ccc(C(=O)Nc2nccs2)cc1`, the outcome is reported as “inactive”.
In the case of `CCN1CCN(C(=O)CN(Cc2ccccc2)S(C)(=O)=O)CC1`, the outcome is reported as “inactive”.
In the case of `C/C(=N\NC(=O)c1cc([N+](=O)[O-])cc([N+](=O)[O-])c1)c1ccco1`, the outcome is reported as “inactive”.
In the case of `CC(C)c1ccc(C2=C(O)c3ccccc3C(=O)C2=O)cc1`, the outcome is reported as “inactive”.
For `N#CC1=C(N)Oc2n[nH]c(-c3cccnc3)c2C1c1ccc([N+](=O)[O-])o1` (stereo unspecified), the outcome was “inactive”.
With `CCCc1cc(C(=O)Nc2ccccc2SC)no1` the outcome was “inactive”.
For `CCOC(=O)c1c(C)nc2cc(C)ccn12`, the outcome was “inactive”.
With `Cc1c(-c2ccc(Br)cc2)nc2ccccn12` the outcome was “inactive”.
In the case of `c1ccc(-c2noc(CC3CCCCC3)n2)nc1`, the outcome is reported as “inactive”.
In the case of `CCCCCC1CC(CC(=O)NC(=S)Nc2ccc([N+](=O)[O-])cc2)C(=O)O1` (stereo unspecified), the outcome is reported as “inactive”.
With `O=C(N/N=C/c1ccc[nH]1)c1ccc(Cl)cc1` the outcome was “inactive”.
For `Cc1ccc(-c2nnc(NC3CCCC3)s2)cc1`, the outcome was “inactive”.
In the case of `CCOC(=O)COc1cc(N)c(Cl)cc1Cl`, the outcome is reported as “inactive”.
For `CCCCc1ccc(NS(=O)(=O)c2c(C)n(C)c(=O)n(C)c2=O)cc1`, the outcome was “inactive”.
With `CN1CCN(/N=C/c2ccc(-c3ccc([N+](=O)[O-])cc3Cl)o2)CC1` the outcome was “inactive”.
With `c1ccc(-c2nnc(SCc3cn4ccsc4n3)o2)cc1` the outcome was “inactive”.
With `COC(=O)[C@@H](NC(=O)c1cc(COc2cncc(Cl)c2)on1)c1ccccc1` the outcome was “inactive”.
For `CCOC(=O)C1CCN(c2nc3cc(OC)ccc3cc2C#N)CC1`, the outcome was “inactive”.
With `N#CC(C(=O)NCc1ccco1)c1nc2ccccc2nc1N1CCOCC1` (stereo unspecified) the outcome was “inactive”.
For `CCCCCCOc1ccc(C(=O)O)cc1C#N`, the outcome was “inactive”.
In the case of `Cc1ccc(C)c(NC(=O)COC(=O)c2cc3ccccc3oc2=O)c1`, the outcome is reported as “inactive”.
In the case of `CC(C)OC(=O)COc1ccc(-c2ccccc2)cc1`, the outcome is reported as “inactive”.
In the case of `CC(NC(=O)COc1ccc(-c2ccccc2)cc1)C1CCCO1` (stereo unspecified), the outcome is reported as “inactive”.
For `COC(=O)c1ccc(CSc2nnc(-c3ccncc3)o2)o1`, the outcome was “inactive”.
In the case of `COCCCn1c(=NC(=O)c2ccccc2)c(C#N)cc2c(=O)n3cccc(C)c3nc21`, the outcome is reported as “inactive”.
In the case of `O=C(COC(=O)c1ccccn1)Nc1cccc(Cl)c1Cl`, the outcome is reported as “inactive”.
With `O=C(Nc1ccn(Cc2ccccc2)n1)c1ccc(F)cc1` the outcome was “inactive”.
In the case of `CN(CCCCOc1ccc(F)cc1)Cc1ccccc1`, the outcome is reported as “inactive”.
In the case of `C=CCN=C1SC(CC)C(=O)N1S(=O)(=O)c1ccc(C)cc1` (stereo unspecified), the outcome is reported as “inactive”.
For `Cc1ccc(Sc2ccc(/C=C3/C(=O)NN(c4ccccc4)C3=O)o2)cc1`, the outcome was “inactive”.
For `Cc1ccc(N=Nc2c(C)[nH]n(C(N)=S)c2=O)cc1C`, the outcome was “inactive”.
For `O=[N+]([O-])c1ccccc1C1Nc2cccc3cccc(c23)N1`, the outcome was “inactive”.
For `CCOc1ccc(NCC(=O)c2ccc(C)cc2)cc1`, the outcome was “inactive”.
In the case of `Cc1cc(/C=N\NC(=O)c2cccs2)c(C)n1-c1ccc2ncccc2c1`, the outcome is reported as “inactive”.
In the case of `NC(N)=N/N=C/c1cccc([N+](=O)[O-])c1O`, the outcome is reported as “inactive”.
For `Cc1cccc(Cc2cnc(NC(=O)C3=NCCN3)s2)c1`, the outcome was “inactive”.
In the case of `COc1cc(/C=C2/C(=O)NN(c3ccc(Cl)cc3)C2=O)ccc1OC(=O)c1ccco1`, the outcome is reported as “inactive”.
In the case of `COC(=O)C1CC(=O)N(c2ccc(OCc3ccccc3Cl)cc2)C1` (stereo unspecified), the outcome is reported as “inactive”.
With `O=C(CCC1CCCCC1)NCc1ccc(F)cc1` the outcome was “inactive”.
